Holding throughout (test): NCI-60 one-dose screen, 48 h (100 = growth as untreated, 0 = no growth, -100 = all killed)
What all share (conditions): 10 µM unless noted

For test [1], the system named is NCI-H23 lung.
Test [2] relates to NCI-H226 lung.
Test [3] concerns NCI-H322M lung.
The subject of test [4] is HOP-62 NSCLC.
The subject of test [5] is NCI-H460 lung.
Test [6] has as its system HOP-92 NSCLC.
Test [7] concerns NCI-H522 lung.
Test [8] relates to A549/ATCC NSCLC.
The subject of test [9] is 786-0 renal.
Test [10] relates to COLO 205 colon.
Test [11] concerns DU-145 prostate.
In test [12] the test system is K-562 leukemia.
The test system of test [13] is MALME-3M melanoma.
For test [14], the system named is MDA-MB-231 breast.
The subject of test [15] is RXF 393 renal.
Test [16] deals with SF-268 CNS.
The test system of test [17] is SF-295 CNS.
The test system of test [18] is SF-539 CNS.
Test [19] relates to UACC-257 melanoma.
In test [20] the test system is M14 melanoma.

About 83,000 compounds went through this panel and 20% of them were active in at least one assay; those are over-represented in the sample as a whole.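 Method: cells in 96-well plates; compound added at one concentration; 48 h incubation; percent growth measured; values under 10 scored active.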 A number with no mark means an inactive call. Active and inactive are the calls of the source.

Our source for the growth values is PubChem BioAssay (NCI).

Regarding `COC1OC(CO)C(OC)C(O)C1O` (stereo not given), the growth is 105% in test [1]; 102% in test [2]; 99.9% in test [3]; 102% in [4]; 97.4% in test [5]; 111% in test [6]. Besides, the growth in test [7] was 113%; in test [8] it was 103%; in test [9], 101%; in test [10], 113%; in test [11], 105%; in test [12] it was 102%. Further, the growth is 111% in [13]; 111% in [14]; 99.4% in [15]; 95.7% in test [16]; 96.7% in test [17]; 99% in test [18]. Also, the growth in [19] is 106%; in test [20], 103%.

On to `CS(=O)CC(=N\O)/C(CS(C)=O)=N\O` (stereo not given), for which the growth is 106% in [1]; 110% in test [2]; 98% in [3]; 102% in test [4]; 111% in test [5]; 105% in [6]. Also, the growth in test [7] is 96%; in test [8] it was 97.4%; in test [9], 99.2%; in test [10], 106%; in test [11] it was 102%; in test [12], 106%. The growth was 97.5% in [13]; 101% in test [14]; 114% in test [15]; 98.5% in [16]; 101% in test [17]; 101% in [18]. For the same compound, the growth in [19] and in test [20] was 96.3% each time.

Turning to `CCCCOC(=O)c1ccc(NC(=O)CCl)cc1`, the growth in test [1] was 10.4%; in [2] it was 71%; in test [3], 93.7%; in [4], 102%; in test [5], 35.8%; in [6], 27%. Besides, the growth in test [7] was -77.7% (active); in test [8] it was 69.4%; in test [9], 70.2%; in test [10], 68.8%; in [11], 78.3%; in test [12], 5.65% (active). For the same compound, the growth in [13] was -67.5% (active); in test [14] it was 7.83% (active); in test [15], 89.5%; in test [16], 35.7%; in test [17] it was 90%; in test [18] it was 69.9%. The growth in [19] is 75.5%; in test [20], 51.2%.

Regarding `N#Cc1ccc2nc[nH]c2c1`, the growth in test [1] is 99.1%; in [2] it was 90.9%; in test [3], 108%; in [4], 110%; in test [5], 107%; in test [6] it was 101%. Moreover, the growth in [7] is 102%; in test [8], 101%; in [9] it was 106%; in test [10] it was 112%; in test [11], 101%; in [12] it was 106%. Besides, the growth is 102% in [13]; 120% in test [14]; 109% in test [15]; 104% in [16]; 107% in test [17]; 113% in test [18]. For the same compound, the results for the growth in test [19] and in test [20] were 97.9% and 107%, respectively.

On to `Cc1c(-c2ccc(C3CCCCC3)cc2)nc2ccc(F)cc2c1C(=O)O`, for which the growth in [1] is 53.5%; in [2] it was 64.1%; in test [3] it was 56.4%; in test [4] it was 61.7%; in test [5], 7.22% (active); in test [6], 83.3%. In addition, the growth in test [7] was 38.5%; in test [8], 21.3%; in test [9] it was 38%; in [10], 44.2%; in test [11] it was 39.3%; in test [12], 22.9%. The growth is 62.1% in [13]; 62.7% in [14]; 74.1% in test [15]; 42.8% in [16]; 2.98% (active) in test [17]; 37.1% in [18]. Moreover, the growth in test [19] was 65.2%; in test [20] it was 47.9%.

As for `CCOS(=O)(=O)c1ccc([N+](=O)[O-])cc1`, the growth in test [1] is 101%; in test [2], 101%; in test [3] it was 102%; in test [4] it was 100%; in [5] it was 107%; in test [6] it was 99.4%. In addition, the growth in test [7] is 94.3%; in test [8], 86.1%; in test [9], 107%; in [10] it was 109%; in test [11], 108%; in [12], 99.2%. For the same compound, the growth in test [13] was 113%; in test [14], 106%; in test [15], 120%; in [16], 103%; in test [17] it was 101%; in test [18] it was 102%. The growth in [19] was 94.5%; in [20], 105%.

With `Oc1cccc(CNC2CCCCC2)c1`, the growth in test [1] is 107%; in [2] it was 102%; in test [3], 129%; in [4] it was 111%; in test [5], 116%; in test [6], 97.5%. Also, the growth in [7] is 90.4%; in [8] it was 101%; in test [9] it was 102%; in test [10], 120%; in [11] it was 119%; in [12] it was 101%. For the same compound, the growth in test [13] was 129%; in test [14], 102%; in test [15], 114%; in test [16], 103%; in [17] it was 120%; in [18], 106%. Also, the growth in test [19] is 119%; in test [20], 99.9%.

In the case of `CC12CCC3c4ccc(O)cc4CCC3C1CCC2=O` (stereo not given), the growth was 104% in test [1]; 97% in test [2]; 113% in [3]; 98.1% in test [4]; 105% in test [5]; 104% in [6]. Further, the growth in test [7] was 70%; in test [8], 92.3%; in test [9], 94.5%; in test [10], 103%; in test [11], 112%; in test [12], 93.9%. The growth in test [13] is 113%; in test [14], 83.5%; in test [15], 103%; in test [16] it was 99%; in [17], 112%; in [18] it was 96.6%. The growth in test [19] is 93.8%; in [20], 102%.
